# Test results: paper PMC12820563, “FoxP3 forms a head-to-head dimer in vivo and stabilizes its multimerization on adjacent microsatellites”
# Over roughly 16,000 sequences, “rpm ratio (pull-down/input)” has its median near 0.5; the highest 2% begin near 5.5. For the sample, the highest values were picked, then their nearest neighbours and some sequences at random.
# Molecular target: T1, MBP-FoxP3dN (Mus musculus, UniProt Q99JB6 188-423)
# T1 sequence: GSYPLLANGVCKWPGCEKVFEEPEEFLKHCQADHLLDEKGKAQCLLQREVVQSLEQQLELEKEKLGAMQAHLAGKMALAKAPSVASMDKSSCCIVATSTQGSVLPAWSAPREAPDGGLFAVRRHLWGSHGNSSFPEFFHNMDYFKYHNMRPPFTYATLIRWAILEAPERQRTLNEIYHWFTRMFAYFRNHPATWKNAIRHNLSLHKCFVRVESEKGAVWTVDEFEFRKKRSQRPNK
# Test: PD-seq (MBP pull-down with sequencing); 20 mM Tris-HCl pH 7.5, 100 mM NaCl, 1.5 mM MgCl2, 0.4 uM protein, 0.1 uM dsDNA library, 30 min, room temperature, amylose pull-down; high values mean tight binding
# Conditions: protein: recombinant; tags: His6-MBP; chain copies: 2; dsDNA, one strand shown
# Method in brief: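 Binding is given as reads-per-million enrichment, pull-down over input, with replicates pooled. The bait was an N-terminus-lacking mouse FoxP3 or FoxP1 fragment with a His6-MBP tag, expressed in E. coli and used at 0.4 µM with 0.1 µM Klenow-filled degenerate double-stranded DNA library for 30 min at room temperature in Tris pH 7.5 buffer with NaCl and MgCl2. Amylose resin pull-down with three washes was followed by proteinase K release, PCR barcoding and Illumina sequencing.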
row,Sequence,binding signal
1,GATGATTGTTCTCCCAGCTGATGAATTCTGTCATTCGAGTAAACAAATTTTCCTAATCTTTCTGTTCAAGCGCCATCTAC,4.31 RPM ratio (pull-down/input)
2,GATGATTGTTCTCCCAGCTGATGAATTGCTCAAATCGAGTAAACAAATTTTCCTAATCTTTCTGTTCAAGCGCCATCTAC,0.408 RPM ratio (pull-down/input)
3,GATGATTGTTCTCCCAGCTGATGAATTCCGCAACTCGAGTAAACAAATTTTCCTAATCTTTCTGTTCAAGCGCCATCTAC,6.11 RPM ratio (pull-down/input)
4,GATGATTGTTCTCCCAGCTGATGAATTACCGTTATCGAGTAAACAAATTTTCCTAATCTTTCTGTTCAAGCGCCATCTAC,0.764 RPM ratio (pull-down/input)
5,GATGATTGTTCTCCCAGCTGATGAATTCTGCCACTCGAGTAAACAAATTTTCCTAATCTTTCTGTTCAAGCGCCATCTAC,6.04 RPM ratio (pull-down/input)
6,GATGATTGTTCTCCCAGCTGATGAATTAACGGATTCGAGTAAACAAATTTTCCTAATCTTTCTGTTCAAGCGCCATCTAC,0.29 RPM ratio (pull-down/input)
7,GATGATTGTTCTCCCAGCTGATGAATTGTGCCACTCGAGTAAACAAATTTTCCTAATCTTTCTGTTCAAGCGCCATCTAC,6.84 RPM ratio (pull-down/input)
8,GATGATTGTTCTCCCAGCTGATGAATTTGATGTATCGAGTAAACAAATTTTCCTAATCTTTCTGTTCAAGCGCCATCTAC,4.63 RPM ratio (pull-down/input)
9,GATGATTGTTCTCCCAGCTGATGAATTGTAGCCATCGAGTAAACAAATTTTCCTAATCTTTCTGTTCAAGCGCCATCTAC,1.99 RPM ratio (pull-down/input)
10,GATGATTGTTCTCCCAGCTGATGAATTATGCATGTCGAGTAAACAAATTTTCCTAATCTTTCTGTTCAAGCGCCATCTAC,6.46 RPM ratio (pull-down/input)
11,GATGATTGTTCTCCCAGCTGATGAATTTAAACGCTCGAGTAAACAAATTTTCCTAATCTTTCTGTTCAAGCGCCATCTAC,0.381 RPM ratio (pull-down/input)
12,GATGATTGTTCTCCCAGCTGATGAATTGAGTTAATCGAGTAAACAAATTTTCCTAATCTTTCTGTTCAAGCGCCATCTAC,0.369 RPM ratio (pull-down/input)
13,GATGATTGTTCTCCCAGCTGATGAATTGTTTATCTCGAGTAAACAAATTTTCCTAATCTTTCTGTTCAAGCGCCATCTAC,6.57 RPM ratio (pull-down/input)
14,GATGATTGTTCTCCCAGCTGATGAATTGATCAGGTCGAGTAAACAAATTTTCCTAATCTTTCTGTTCAAGCGCCATCTAC,0.232 RPM ratio (pull-down/input)
15,GATGATTGTTCTCCCAGCTGATGAATTGTGCAACTCGAGTAAACAAATTTTCCTAATCTTTCTGTTCAAGCGCCATCTAC,6.92 RPM ratio (pull-down/input)
16,GATGATTGTTCTCCCAGCTGATGAATTGAATGACTCGAGTAAACAAATTTTCCTAATCTTTCTGTTCAAGCGCCATCTAC,0.545 RPM ratio (pull-down/input)
17,GATGATTGTTCTCCCAGCTGATGAATTCCCTGTGTCGAGTAAACAAATTTTCCTAATCTTTCTGTTCAAGCGCCATCTAC,0.347 RPM ratio (pull-down/input)
18,GATGATTGTTCTCCCAGCTGATGAATTTGGTGCCTCGAGTAAACAAATTTTCCTAATCTTTCTGTTCAAGCGCCATCTAC,1.91 RPM ratio (pull-down/input)
19,GATGATTGTTCTCCCAGCTGATGAATTATACACGTCGAGTAAACAAATTTTCCTAATCTTTCTGTTCAAGCGCCATCTAC,0.65 RPM ratio (pull-down/input)
20,GATGATTGTTCTCCCAGCTGATGAATTGTGTATTTCGAGTAAACAAATTTTCCTAATCTTTCTGTTCAAGCGCCATCTAC,5.82 RPM ratio (pull-down/input)
21,GATGATTGTTCTCCCAGCTGATGAATTTTTGTGGTCGAGTAAACAAATTTTCCTAATCTTTCTGTTCAAGCGCCATCTAC,0.472 RPM ratio (pull-down/input)
22,GATGATTGTTCTCCCAGCTGATGAATTTCTTTTATCGAGTAAACAAATTTTCCTAATCTTTCTGTTCAAGCGCCATCTAC,0.545 RPM ratio (pull-down/input)

row,Sequence,binding signal
1,GATGATTGTTCTCCCAGCTGATGAATTGCGTATTTCGAGTAAACAAATTTTCCTAATCTTTCTGTTCAAGCGCCATCTAC,3.53 RPM ratio (pull-down/input)
2,GATGATTGTTCTCCCAGCTGATGAATTTGTTGTCTCGAGTAAACAAATTTTCCTAATCTTTCTGTTCAAGCGCCATCTAC,7.77 RPM ratio (pull-down/input)
3,GATGATTGTTCTCCCAGCTGATGAATTTGGTAACTCGAGTAAACAAATTTTCCTAATCTTTCTGTTCAAGCGCCATCTAC,1.38 RPM ratio (pull-down/input)
4,GATGATTGTTCTCCCAGCTGATGAATTCGCATTTTCGAGTAAACAAATTTTCCTAATCTTTCTGTTCAAGCGCCATCTAC,4.25 RPM ratio (pull-down/input)
5,GATGATTGTTCTCCCAGCTGATGAATTTTGTACGTCGAGTAAACAAATTTTCCTAATCTTTCTGTTCAAGCGCCATCTAC,1.18 RPM ratio (pull-down/input)
6,GATGATTGTTCTCCCAGCTGATGAATTGGCATTCTCGAGTAAACAAATTTTCCTAATCTTTCTGTTCAAGCGCCATCTAC,3.49 RPM ratio (pull-down/input)
7,GATGATTGTTCTCCCAGCTGATGAATTTTTTACGTCGAGTAAACAAATTTTCCTAATCTTTCTGTTCAAGCGCCATCTAC,0.246 RPM ratio (pull-down/input)
8,GATGATTGTTCTCCCAGCTGATGAATTGCCCAACTCGAGTAAACAAATTTTCCTAATCTTTCTGTTCAAGCGCCATCTAC,0.42 RPM ratio (pull-down/input)
9,GATGATTGTTCTCCCAGCTGATGAATTTCTTTGTTCGAGTAAACAAATTTTCCTAATCTTTCTGTTCAAGCGCCATCTAC,2.28 RPM ratio (pull-down/input)
10,GATGATTGTTCTCCCAGCTGATGAATTCTGTTAATCGAGTAAACAAATTTTCCTAATCTTTCTGTTCAAGCGCCATCTAC,1.25 RPM ratio (pull-down/input)
11,GATGATTGTTCTCCCAGCTGATGAATTCTGTATGTCGAGTAAACAAATTTTCCTAATCTTTCTGTTCAAGCGCCATCTAC,4.95 RPM ratio (pull-down/input)
12,GATGATTGTTCTCCCAGCTGATGAATTGTATTCCTCGAGTAAACAAATTTTCCTAATCTTTCTGTTCAAGCGCCATCTAC,1.97 RPM ratio (pull-down/input)
13,GATGATTGTTCTCCCAGCTGATGAATTCGTCGTATCGAGTAAACAAATTTTCCTAATCTTTCTGTTCAAGCGCCATCTAC,1.17 RPM ratio (pull-down/input)
14,GATGATTGTTCTCCCAGCTGATGAATTGCGATGGTCGAGTAAACAAATTTTCCTAATCTTTCTGTTCAAGCGCCATCTAC,1.01 RPM ratio (pull-down/input)
15,GATGATTGTTCTCCCAGCTGATGAATTCGAGTTATCGAGTAAACAAATTTTCCTAATCTTTCTGTTCAAGCGCCATCTAC,0.746 RPM ratio (pull-down/input)
16,GATGATTGTTCTCCCAGCTGATGAATTTTTGCGTTCGAGTAAACAAATTTTCCTAATCTTTCTGTTCAAGCGCCATCTAC,2.04 RPM ratio (pull-down/input)
17,GATGATTGTTCTCCCAGCTGATGAATTCGGCATCTCGAGTAAACAAATTTTCCTAATCTTTCTGTTCAAGCGCCATCTAC,7.14 RPM ratio (pull-down/input)
18,GATGATTGTTCTCCCAGCTGATGAATTAAATGCATCGAGTAAACAAATTTTCCTAATCTTTCTGTTCAAGCGCCATCTAC,2.36 RPM ratio (pull-down/input)
19,GATGATTGTTCTCCCAGCTGATGAATTTTGTTTGTCGAGTAAACAAATTTTCCTAATCTTTCTGTTCAAGCGCCATCTAC,7.3 RPM ratio (pull-down/input)
20,GATGATTGTTCTCCCAGCTGATGAATTGTTGACATCGAGTAAACAAATTTTCCTAATCTTTCTGTTCAAGCGCCATCTAC,5.72 RPM ratio (pull-down/input)
21,GATGATTGTTCTCCCAGCTGATGAATTTCTTGCCTCGAGTAAACAAATTTTCCTAATCTTTCTGTTCAAGCGCCATCTAC,0.494 RPM ratio (pull-down/input)
22,GATGATTGTTCTCCCAGCTGATGAATTTCATAGGTCGAGTAAACAAATTTTCCTAATCTTTCTGTTCAAGCGCCATCTAC,0.343 RPM ratio (pull-down/input)

row,Sequence,binding signal
1,GATGATTGTTCTCCCAGCTGATGAATTCATAGGCTCGAGTAAACAAATTTTCCTAATCTTTCTGTTCAAGCGCCATCTAC,0.321 RPM ratio (pull-down/input)
2,GATGATTGTTCTCCCAGCTGATGAATTCGATATTTCGAGTAAACAAATTTTCCTAATCTTTCTGTTCAAGCGCCATCTAC,1.79 RPM ratio (pull-down/input)
3,GATGATTGTTCTCCCAGCTGATGAATTTTATGCATCGAGTAAACAAATTTTCCTAATCTTTCTGTTCAAGCGCCATCTAC,1.54 RPM ratio (pull-down/input)
4,GATGATTGTTCTCCCAGCTGATGAATTTAGTTGCTCGAGTAAACAAATTTTCCTAATCTTTCTGTTCAAGCGCCATCTAC,2.92 RPM ratio (pull-down/input)
5,GATGATTGTTCTCCCAGCTGATGAATTAAGACGGTCGAGTAAACAAATTTTCCTAATCTTTCTGTTCAAGCGCCATCTAC,0.236 RPM ratio (pull-down/input)
6,GATGATTGTTCTCCCAGCTGATGAATTGGTGCTTTCGAGTAAACAAATTTTCCTAATCTTTCTGTTCAAGCGCCATCTAC,1.06 RPM ratio (pull-down/input)
7,GATGATTGTTCTCCCAGCTGATGAATTGTGTATCTCGAGTAAACAAATTTTCCTAATCTTTCTGTTCAAGCGCCATCTAC,6.36 RPM ratio (pull-down/input)
8,GATGATTGTTCTCCCAGCTGATGAATTTATTGTTTCGAGTAAACAAATTTTCCTAATCTTTCTGTTCAAGCGCCATCTAC,6.4 RPM ratio (pull-down/input)
9,GATGATTGTTCTCCCAGCTGATGAATTTGCGTGTTCGAGTAAACAAATTTTCCTAATCTTTCTGTTCAAGCGCCATCTAC,3.79 RPM ratio (pull-down/input)
10,GATGATTGTTCTCCCAGCTGATGAATTTTGATGTTCGAGTAAACAAATTTTCCTAATCTTTCTGTTCAAGCGCCATCTAC,3.91 RPM ratio (pull-down/input)
11,GATGATTGTTCTCCCAGCTGATGAATTTCGCATCTCGAGTAAACAAATTTTCCTAATCTTTCTGTTCAAGCGCCATCTAC,6.74 RPM ratio (pull-down/input)
12,GATGATTGTTCTCCCAGCTGATGAATTTGGCATCTCGAGTAAACAAATTTTCCTAATCTTTCTGTTCAAGCGCCATCTAC,6.36 RPM ratio (pull-down/input)
13,GATGATTGTTCTCCCAGCTGATGAATTGTTTCTGTCGAGTAAACAAATTTTCCTAATCTTTCTGTTCAAGCGCCATCTAC,1 RPM ratio (pull-down/input)
14,GATGATTGTTCTCCCAGCTGATGAATTTGCCCTGTCGAGTAAACAAATTTTCCTAATCTTTCTGTTCAAGCGCCATCTAC,0.487 RPM ratio (pull-down/input)
15,GATGATTGTTCTCCCAGCTGATGAATTAGATAGCTCGAGTAAACAAATTTTCCTAATCTTTCTGTTCAAGCGCCATCTAC,0.537 RPM ratio (pull-down/input)
16,GATGATTGTTCTCCCAGCTGATGAATTGTTTGTTTCGAGTAAACAAATTTTCCTAATCTTTCTGTTCAAGCGCCATCTAC,7.87 RPM ratio (pull-down/input)
17,GATGATTGTTCTCCCAGCTGATGAATTCTAGCATTCGAGTAAACAAATTTTCCTAATCTTTCTGTTCAAGCGCCATCTAC,5.17 RPM ratio (pull-down/input)
18,GATGATTGTTCTCCCAGCTGATGAATTGTATTTTTCGAGTAAACAAATTTTCCTAATCTTTCTGTTCAAGCGCCATCTAC,3.78 RPM ratio (pull-down/input)
19,GATGATTGTTCTCCCAGCTGATGAATTGTTTCTTTCGAGTAAACAAATTTTCCTAATCTTTCTGTTCAAGCGCCATCTAC,1.93 RPM ratio (pull-down/input)
20,GATGATTGTTCTCCCAGCTGATGAATTCGGACCATCGAGTAAACAAATTTTCCTAATCTTTCTGTTCAAGCGCCATCTAC,0.399 RPM ratio (pull-down/input)
21,GATGATTGTTCTCCCAGCTGATGAATTCGAGTTTTCGAGTAAACAAATTTTCCTAATCTTTCTGTTCAAGCGCCATCTAC,0.651 RPM ratio (pull-down/input)
